# Data taken from ChEMBL document CHEMBL2218924, “A broad activity screen in support of a chemogenomic map for kinase signalling research and drug discovery” (Biochem J, 2013).
# Assays:
# [1] = target: Death-associated protein kinase 1 (Homo sapiens) (UniProt P53355); conditions: at 10 µM
# [2] = target: Death-associated protein kinase 2 (Homo sapiens) (UniProt Q9UIK4); conditions: at 1 µM
# [3] = target: Death-associated protein kinase 2 (Homo sapiens) (UniProt Q9UIK4); conditions: at 10 µM
# [4] = target: T1, Serine/threonine-protein kinase DCLK2 (Homo sapiens) (UniProt Q8N568); conditions: at 1 µM
# T1 sequence (whole entry): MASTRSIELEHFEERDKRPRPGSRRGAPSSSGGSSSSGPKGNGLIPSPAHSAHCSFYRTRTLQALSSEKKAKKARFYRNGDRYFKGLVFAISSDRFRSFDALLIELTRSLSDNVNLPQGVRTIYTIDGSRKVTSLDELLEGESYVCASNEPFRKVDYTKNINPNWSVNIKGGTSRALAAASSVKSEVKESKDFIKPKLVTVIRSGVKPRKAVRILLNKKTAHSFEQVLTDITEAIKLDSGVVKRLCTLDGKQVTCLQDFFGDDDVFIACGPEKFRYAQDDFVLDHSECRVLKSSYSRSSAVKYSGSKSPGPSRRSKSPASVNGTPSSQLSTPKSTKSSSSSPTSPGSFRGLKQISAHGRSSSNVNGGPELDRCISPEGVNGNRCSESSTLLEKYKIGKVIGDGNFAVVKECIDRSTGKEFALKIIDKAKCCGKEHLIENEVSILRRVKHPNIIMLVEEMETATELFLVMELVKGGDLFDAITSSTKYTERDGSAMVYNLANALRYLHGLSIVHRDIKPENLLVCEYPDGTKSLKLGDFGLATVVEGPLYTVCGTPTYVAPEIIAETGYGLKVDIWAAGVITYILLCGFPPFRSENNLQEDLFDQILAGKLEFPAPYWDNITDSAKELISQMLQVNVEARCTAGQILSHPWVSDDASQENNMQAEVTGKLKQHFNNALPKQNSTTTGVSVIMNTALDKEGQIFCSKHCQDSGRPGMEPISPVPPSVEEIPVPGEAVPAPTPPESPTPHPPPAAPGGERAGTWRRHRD
# [5] = target: T1, Serine/threonine-protein kinase DCLK2 (Homo sapiens); conditions: at 10 µM
# [6] = target: T2, Discoidin domain-containing receptor 2 (Homo sapiens) (UniProt Q16832); conditions: at 1 µM
# T2 sequence (whole entry): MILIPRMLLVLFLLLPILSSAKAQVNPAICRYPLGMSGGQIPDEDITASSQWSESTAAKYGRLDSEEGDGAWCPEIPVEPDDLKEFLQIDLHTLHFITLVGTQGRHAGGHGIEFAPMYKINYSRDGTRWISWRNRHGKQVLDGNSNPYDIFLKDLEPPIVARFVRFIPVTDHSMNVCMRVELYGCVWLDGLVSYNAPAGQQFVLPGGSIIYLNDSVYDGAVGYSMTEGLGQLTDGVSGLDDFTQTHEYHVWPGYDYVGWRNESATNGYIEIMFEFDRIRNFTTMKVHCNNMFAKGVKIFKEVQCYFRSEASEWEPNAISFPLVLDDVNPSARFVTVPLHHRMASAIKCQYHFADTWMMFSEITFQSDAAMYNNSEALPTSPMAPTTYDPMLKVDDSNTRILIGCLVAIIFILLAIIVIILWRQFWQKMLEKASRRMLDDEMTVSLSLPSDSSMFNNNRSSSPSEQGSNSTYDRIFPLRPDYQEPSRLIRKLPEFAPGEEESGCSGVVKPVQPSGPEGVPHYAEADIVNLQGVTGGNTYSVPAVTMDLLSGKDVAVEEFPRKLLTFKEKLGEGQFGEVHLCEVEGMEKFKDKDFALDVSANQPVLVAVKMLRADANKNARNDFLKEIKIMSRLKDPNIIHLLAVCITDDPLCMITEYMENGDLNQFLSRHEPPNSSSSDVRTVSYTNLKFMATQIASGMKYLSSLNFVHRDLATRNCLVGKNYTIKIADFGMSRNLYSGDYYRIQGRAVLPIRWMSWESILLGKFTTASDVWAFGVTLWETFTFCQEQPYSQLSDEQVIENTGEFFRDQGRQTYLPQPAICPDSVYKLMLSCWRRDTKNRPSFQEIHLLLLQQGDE
# [7] = target: T2, Discoidin domain-containing receptor 2 (Homo sapiens); conditions: at 10 µM
# [8] = target: T3, Myotonin-protein kinase (Homo sapiens) (UniProt Q09013); conditions: at 1 µM
# T3 sequence (whole entry): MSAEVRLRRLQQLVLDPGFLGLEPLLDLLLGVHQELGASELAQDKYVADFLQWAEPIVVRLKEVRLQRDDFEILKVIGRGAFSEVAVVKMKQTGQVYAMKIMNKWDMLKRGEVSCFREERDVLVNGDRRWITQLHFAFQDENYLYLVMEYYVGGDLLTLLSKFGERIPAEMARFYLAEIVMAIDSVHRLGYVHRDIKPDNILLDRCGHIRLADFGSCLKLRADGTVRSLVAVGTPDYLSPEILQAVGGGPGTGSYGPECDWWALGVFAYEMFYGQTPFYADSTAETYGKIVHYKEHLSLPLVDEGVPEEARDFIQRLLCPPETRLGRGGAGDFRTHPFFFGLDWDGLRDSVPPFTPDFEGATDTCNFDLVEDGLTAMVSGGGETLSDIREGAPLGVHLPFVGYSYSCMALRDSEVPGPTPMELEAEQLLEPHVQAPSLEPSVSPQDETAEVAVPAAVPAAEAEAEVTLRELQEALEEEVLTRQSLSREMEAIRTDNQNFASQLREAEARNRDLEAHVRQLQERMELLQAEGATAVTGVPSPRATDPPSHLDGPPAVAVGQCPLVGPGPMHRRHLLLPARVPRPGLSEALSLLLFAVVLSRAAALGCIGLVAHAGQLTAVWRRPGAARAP
# [9] = target: T3, Myotonin-protein kinase (Homo sapiens); conditions: at 10 µM
# [10] = target: T4, Serine/threonine-protein kinase 17A (Homo sapiens) (UniProt Q9UEE5); conditions: at 1 µM
# T4 sequence (whole entry): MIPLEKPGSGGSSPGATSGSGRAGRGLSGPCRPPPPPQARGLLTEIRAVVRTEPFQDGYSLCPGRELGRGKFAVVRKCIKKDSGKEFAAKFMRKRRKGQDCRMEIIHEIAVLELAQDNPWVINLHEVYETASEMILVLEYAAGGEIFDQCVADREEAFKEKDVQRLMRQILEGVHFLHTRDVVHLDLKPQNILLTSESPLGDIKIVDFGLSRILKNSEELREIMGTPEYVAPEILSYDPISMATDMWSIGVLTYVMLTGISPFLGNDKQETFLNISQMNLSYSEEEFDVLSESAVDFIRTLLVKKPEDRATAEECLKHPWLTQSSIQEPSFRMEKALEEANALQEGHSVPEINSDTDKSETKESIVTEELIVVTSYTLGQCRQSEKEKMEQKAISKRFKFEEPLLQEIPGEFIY
# [11] = target: T4, Serine/threonine-protein kinase 17A (Homo sapiens); conditions: at 10 µM
# [12] = target: T5, Dual specificity tyrosine-phosphorylation-regulated kinase 2 (Homo sapiens) (UniProt Q92630); conditions: at 10 µM
# T5 sequence (whole entry): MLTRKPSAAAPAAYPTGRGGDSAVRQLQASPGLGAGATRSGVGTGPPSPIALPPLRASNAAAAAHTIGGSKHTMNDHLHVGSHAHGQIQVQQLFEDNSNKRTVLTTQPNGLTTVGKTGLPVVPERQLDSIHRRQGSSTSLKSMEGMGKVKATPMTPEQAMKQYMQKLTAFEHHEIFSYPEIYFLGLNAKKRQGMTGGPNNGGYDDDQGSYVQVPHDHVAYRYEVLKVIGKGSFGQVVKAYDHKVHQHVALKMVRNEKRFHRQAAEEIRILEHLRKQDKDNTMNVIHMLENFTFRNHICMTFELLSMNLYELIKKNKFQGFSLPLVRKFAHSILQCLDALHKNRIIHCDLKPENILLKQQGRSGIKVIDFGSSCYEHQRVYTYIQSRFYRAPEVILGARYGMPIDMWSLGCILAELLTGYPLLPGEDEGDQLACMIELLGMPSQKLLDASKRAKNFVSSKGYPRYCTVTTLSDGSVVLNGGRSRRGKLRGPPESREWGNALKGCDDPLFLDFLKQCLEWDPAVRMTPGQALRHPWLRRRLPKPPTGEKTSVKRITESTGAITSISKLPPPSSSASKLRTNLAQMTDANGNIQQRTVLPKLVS
# [13] = target: T6, Ephrin type-A receptor 1 (Homo sapiens) (UniProt P21709); conditions: at 1 µM
# T6 sequence (whole entry): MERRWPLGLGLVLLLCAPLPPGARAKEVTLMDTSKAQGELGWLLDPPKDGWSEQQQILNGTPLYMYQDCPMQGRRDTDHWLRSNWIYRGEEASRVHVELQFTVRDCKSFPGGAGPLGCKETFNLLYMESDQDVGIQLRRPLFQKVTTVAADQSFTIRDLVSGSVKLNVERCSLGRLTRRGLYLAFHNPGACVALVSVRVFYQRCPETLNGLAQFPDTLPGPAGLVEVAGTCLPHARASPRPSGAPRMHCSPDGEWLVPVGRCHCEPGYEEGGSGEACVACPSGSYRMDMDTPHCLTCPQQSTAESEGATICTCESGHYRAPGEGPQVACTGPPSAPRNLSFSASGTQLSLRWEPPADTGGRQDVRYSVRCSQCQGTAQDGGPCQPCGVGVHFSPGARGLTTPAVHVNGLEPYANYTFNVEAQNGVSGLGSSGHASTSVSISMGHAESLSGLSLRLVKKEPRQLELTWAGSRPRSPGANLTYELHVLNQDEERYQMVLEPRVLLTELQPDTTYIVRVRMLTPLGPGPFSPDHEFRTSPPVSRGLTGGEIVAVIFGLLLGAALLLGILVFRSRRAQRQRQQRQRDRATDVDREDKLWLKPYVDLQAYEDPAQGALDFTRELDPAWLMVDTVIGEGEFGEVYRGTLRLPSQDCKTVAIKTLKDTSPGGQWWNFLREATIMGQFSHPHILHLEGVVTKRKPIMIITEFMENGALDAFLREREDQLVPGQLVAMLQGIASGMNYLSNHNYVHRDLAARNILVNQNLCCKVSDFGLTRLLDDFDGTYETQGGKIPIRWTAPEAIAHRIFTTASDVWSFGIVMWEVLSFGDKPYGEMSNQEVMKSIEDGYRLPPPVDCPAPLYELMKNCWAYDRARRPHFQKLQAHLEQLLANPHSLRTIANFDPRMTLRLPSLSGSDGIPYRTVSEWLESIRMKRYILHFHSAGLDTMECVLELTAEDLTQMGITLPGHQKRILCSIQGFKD
# [14] = target: T6, Ephrin type-A receptor 1 (Homo sapiens); conditions: at 10 µM
# [15] = target: Ephrin type-A receptor 2 (Homo sapiens) (UniProt P29317); conditions: at 1 µM
# [16] = target: Ephrin type-A receptor 2 (Homo sapiens) (UniProt P29317); conditions: at 10 µM
# [17] = target: T7, Ephrin type-A receptor 3 (Homo sapiens) (UniProt P29320); conditions: at 1 µM
# T7 sequence (whole entry): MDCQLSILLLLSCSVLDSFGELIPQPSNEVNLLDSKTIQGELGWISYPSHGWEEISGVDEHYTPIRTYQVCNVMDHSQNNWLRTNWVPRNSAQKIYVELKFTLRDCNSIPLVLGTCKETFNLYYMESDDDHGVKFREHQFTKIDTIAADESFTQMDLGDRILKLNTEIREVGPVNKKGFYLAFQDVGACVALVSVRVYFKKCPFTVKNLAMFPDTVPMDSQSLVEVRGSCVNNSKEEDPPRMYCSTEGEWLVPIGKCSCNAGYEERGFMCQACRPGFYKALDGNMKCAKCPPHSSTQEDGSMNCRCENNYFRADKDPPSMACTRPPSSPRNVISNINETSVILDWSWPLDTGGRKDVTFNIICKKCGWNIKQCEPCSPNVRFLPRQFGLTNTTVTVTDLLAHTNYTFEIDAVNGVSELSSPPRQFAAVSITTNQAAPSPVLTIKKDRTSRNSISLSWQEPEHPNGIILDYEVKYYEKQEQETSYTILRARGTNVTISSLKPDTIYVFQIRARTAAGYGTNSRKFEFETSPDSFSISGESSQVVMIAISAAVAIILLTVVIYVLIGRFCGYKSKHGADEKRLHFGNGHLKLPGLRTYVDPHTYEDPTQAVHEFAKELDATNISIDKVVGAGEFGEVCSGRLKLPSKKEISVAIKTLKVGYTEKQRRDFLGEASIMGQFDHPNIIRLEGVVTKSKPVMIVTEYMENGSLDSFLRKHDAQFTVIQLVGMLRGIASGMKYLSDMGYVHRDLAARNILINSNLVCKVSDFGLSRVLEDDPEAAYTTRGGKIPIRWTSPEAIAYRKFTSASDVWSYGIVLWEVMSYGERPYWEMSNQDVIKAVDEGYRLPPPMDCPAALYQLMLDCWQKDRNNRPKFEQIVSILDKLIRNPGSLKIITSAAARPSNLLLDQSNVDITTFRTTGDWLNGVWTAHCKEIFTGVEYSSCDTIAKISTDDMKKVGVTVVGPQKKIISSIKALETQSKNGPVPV
# Sequence of Death-associated protein kinase 1 (Homo sapiens) (P53355 whole entry, looked up): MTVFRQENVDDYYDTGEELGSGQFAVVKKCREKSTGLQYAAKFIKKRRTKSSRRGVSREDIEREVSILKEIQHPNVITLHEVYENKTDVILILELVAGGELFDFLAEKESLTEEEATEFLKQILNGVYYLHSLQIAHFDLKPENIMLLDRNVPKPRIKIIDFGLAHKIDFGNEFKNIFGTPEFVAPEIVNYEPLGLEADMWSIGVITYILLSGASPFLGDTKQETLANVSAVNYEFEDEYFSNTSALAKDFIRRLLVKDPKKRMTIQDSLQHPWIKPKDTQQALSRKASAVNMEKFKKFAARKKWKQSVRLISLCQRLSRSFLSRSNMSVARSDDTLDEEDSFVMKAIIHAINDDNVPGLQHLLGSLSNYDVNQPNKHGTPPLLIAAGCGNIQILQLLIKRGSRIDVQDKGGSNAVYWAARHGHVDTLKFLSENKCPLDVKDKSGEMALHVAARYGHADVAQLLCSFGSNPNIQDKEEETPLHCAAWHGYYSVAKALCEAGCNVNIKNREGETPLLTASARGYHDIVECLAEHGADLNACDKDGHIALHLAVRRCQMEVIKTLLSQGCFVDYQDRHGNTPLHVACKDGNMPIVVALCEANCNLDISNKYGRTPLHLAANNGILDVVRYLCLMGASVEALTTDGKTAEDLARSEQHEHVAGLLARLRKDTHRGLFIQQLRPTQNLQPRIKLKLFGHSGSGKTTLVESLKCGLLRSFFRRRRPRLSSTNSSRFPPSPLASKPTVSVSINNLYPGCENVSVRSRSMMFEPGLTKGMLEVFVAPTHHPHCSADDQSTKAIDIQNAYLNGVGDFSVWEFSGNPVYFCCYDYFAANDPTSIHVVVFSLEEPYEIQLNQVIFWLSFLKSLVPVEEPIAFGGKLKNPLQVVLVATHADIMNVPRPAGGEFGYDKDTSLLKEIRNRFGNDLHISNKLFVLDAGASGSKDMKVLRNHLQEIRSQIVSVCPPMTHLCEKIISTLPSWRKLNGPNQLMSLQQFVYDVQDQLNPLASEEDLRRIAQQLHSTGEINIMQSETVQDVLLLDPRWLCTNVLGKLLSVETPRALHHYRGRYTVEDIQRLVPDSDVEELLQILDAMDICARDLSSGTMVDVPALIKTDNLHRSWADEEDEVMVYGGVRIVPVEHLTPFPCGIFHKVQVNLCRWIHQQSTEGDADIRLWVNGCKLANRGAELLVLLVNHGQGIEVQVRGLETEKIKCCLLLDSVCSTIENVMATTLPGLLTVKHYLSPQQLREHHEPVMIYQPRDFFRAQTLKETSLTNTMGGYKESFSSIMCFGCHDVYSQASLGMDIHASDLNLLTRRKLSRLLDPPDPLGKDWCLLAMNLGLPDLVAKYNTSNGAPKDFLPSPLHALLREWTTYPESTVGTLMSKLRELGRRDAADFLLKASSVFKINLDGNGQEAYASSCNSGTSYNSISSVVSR
# Sequence of Death-associated protein kinase 2 (Homo sapiens) (Q9UIK4 whole entry, looked up): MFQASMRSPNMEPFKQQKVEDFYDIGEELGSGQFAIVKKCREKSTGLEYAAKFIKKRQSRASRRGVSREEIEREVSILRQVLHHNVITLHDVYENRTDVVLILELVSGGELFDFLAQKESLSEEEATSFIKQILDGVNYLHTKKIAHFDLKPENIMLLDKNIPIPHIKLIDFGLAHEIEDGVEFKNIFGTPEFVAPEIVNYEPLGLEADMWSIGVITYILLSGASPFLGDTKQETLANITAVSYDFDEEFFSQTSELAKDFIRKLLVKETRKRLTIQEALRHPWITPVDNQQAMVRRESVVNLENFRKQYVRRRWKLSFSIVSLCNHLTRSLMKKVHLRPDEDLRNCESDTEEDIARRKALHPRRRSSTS
# Sequence of Ephrin type-A receptor 2 (Homo sapiens) (P29317 whole entry): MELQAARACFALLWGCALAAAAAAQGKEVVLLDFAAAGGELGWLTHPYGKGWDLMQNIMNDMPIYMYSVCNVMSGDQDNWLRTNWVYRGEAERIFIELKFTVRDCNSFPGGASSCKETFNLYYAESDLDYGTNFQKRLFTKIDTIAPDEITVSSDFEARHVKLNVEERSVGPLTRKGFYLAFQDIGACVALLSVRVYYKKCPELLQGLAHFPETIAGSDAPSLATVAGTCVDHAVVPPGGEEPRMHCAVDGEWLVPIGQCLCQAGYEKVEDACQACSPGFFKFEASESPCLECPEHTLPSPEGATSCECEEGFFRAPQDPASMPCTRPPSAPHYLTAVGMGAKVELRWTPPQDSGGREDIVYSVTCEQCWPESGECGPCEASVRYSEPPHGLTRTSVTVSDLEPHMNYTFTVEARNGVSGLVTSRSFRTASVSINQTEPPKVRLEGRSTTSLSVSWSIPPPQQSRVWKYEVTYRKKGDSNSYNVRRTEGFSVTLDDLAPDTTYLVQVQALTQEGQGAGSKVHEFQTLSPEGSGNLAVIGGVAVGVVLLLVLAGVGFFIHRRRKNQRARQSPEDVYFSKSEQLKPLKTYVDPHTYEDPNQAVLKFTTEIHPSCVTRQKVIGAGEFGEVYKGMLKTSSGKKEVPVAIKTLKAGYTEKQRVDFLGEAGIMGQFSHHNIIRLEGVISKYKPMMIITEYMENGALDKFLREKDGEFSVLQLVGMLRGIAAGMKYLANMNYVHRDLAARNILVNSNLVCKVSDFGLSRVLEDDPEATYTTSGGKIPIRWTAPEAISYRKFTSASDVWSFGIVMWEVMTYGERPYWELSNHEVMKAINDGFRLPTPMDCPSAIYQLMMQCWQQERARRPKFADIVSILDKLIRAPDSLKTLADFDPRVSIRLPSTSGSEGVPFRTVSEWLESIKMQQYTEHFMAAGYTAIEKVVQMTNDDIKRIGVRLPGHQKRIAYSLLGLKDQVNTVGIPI
Compound,residual activity [1],residual activity [2],residual activity [3],residual activity [4],residual activity [5],residual activity [6],residual activity [7],residual activity [8],residual activity [9],residual activity [10],residual activity [11],residual activity [12],residual activity [13],residual activity [14],residual activity [15],residual activity [16],residual activity [17]
COc1cc2nccc(Oc3ccc(NC(=S)NC(=O)c4ccccc4C)cc3)c2cc1OC,76%,99%,99%,82%,94%,26%,11%,138%,141%,129%,92%,91%,46%,24%,91%,55%,98%
N#Cc1c(NC(=O)c2cccc3ccccc23)sc2c1CCCC2,81%,93%,–,–,77%,–,–,100%,91%,77%,134%,–,–,–,–,–,–
CC(C)(C)c1nc2c3ccc(F)cc3c3c(=O)[nH]ccc3c2[nH]1,3%,11%,14%,38%,27%,–,–,–,–,0%,0%,–,74%,–,103%,103%,99%
CN(C)S(=O)(=O)c1ccc2c(c1)/C(=C/c1cc3c([nH]1)CCCC3)C(=O)N2,99%,–,–,55%,55%,–,–,113%,92%,70%,–,91%,96%,96%,89%,–,91%
